Assay outcomes deposited in PubChem by National Center for Advancing Translational Sciences (NCATS).
ELG1 DNA repair – qHTS screen for small molecules that inhibit ELG1-dependent DNA repair in human embryonic kidney (HEK293T) cells expressing luciferase-tagged ELG1; HEK293T ELG1-luciferase reporter, luminescence, 16 h; DNA damage induced by 5-fluorouridine; Potency, µM (highest dose often 46.1 µM), inactives show at the top dose activity change, negative = inhibition, most hits filed as inhibitors; actives 2.3% (n = 330,000); AID 504467, 2011; also: % is scaled to controls: 0 for no effect and ±100 for the full control effect; nearly all actives have a fitted effect of over 55% in size
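5-Fluorouridine DNA damage + compound/DMSO, 2,000 cells/well, 16 h, 37 °C/5% CO2. ONE-Glo, 30 min RT, luminescence. Readout = decrease in reporter signal.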
SMN2 splice up – qHTS Assay for Enhancers of SMN2 Splice Variant Expression | HEK293 SMN2-luciferase splicing reporter, luminescence, 30-36 h | Potency, µM (titrated, usually from 46.1 µM), for inactives: top-dose activity change, positive = activation, actives largely listed as activators | actives 2.8% (n = 210,000) | AID 1458, 2008; also: % of control where 0% means no effect; nearly all actives have a fitted effect of over 55% in size
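HEK293 cells carry an SMN2 […]–luciferase reporter in which exon 7 inclusion puts luciferase in frame. Cells were plated 10-12 h before compound addition, then incubated 30-36 h at 37C. ONE-Glo luminescence was read; sodium butyrate at 4.5 mM final served as control.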
Rab9 prom act – qHTS Assay for Rab9 Promoter Activators. Huh7 Rab9 promoter-luciferase reporter, luminescence, 24 h. Potency, µM (top dose mostly 9.22 µM), for the others: at the highest dose activation, negative = inhibition, usual class: activators. actives 2.8% (n = 320,000). AID 485297, 2010; also: % of control where 0% means no effect; nearly all actives have a fitted effect of over 60% in size
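Huh7 cells stably carrying a Rab9 promoter-luciferase reporter, 1500 cells per well in OP-MEM I with 10% FBS, treated with compound 24 hours at 37C. Luciferase activity read by luminescence after 10 minutes with Amplite reagent.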
ELG1 genotoxic – qHTS screen for small molecules that induce genotoxicity in human embryonic kidney (HEK293T) cells expressing luciferase-tagged ELG1; HEK293T ELG1-luciferase reporter, luminescence, 16 h; Potency, µM (doses to about 46 µM), without a hit: at the highest dose activity change, positive = activation, usual class: activators; actives 1.3% (n = 330,000); AID 504466, 2011; also: % of control where 0% means no effect; nearly all actives have a fitted effect of over 60% in size
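Reporter readout depends on ELG1 protein level, which increases with genetic stress. After 16 hr compound exposure at 37 °C, luciferase activity was quantified using ONE-Glo.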
FLuc counter – qHTS profiling assay for firefly luciferase inhibitor/activator using purifed enzyme and Km concentrations of substrates (counterscreen for miR-21 project); purified FLuc, Km substrates, luminescence inhibition; Potency, µM (highest dose often 57.5 µM), without a hit: top-dose activity change, negative = inhibition, actives largely listed as inhibitors; actives 6.9% (n = 360,000);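 also: plate controls were vehicle for no effect and reference inhibitor for full effect; nearly all actives have a fitted effect of over 55% in size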
Target sequence (P08659 whole entry, looked up): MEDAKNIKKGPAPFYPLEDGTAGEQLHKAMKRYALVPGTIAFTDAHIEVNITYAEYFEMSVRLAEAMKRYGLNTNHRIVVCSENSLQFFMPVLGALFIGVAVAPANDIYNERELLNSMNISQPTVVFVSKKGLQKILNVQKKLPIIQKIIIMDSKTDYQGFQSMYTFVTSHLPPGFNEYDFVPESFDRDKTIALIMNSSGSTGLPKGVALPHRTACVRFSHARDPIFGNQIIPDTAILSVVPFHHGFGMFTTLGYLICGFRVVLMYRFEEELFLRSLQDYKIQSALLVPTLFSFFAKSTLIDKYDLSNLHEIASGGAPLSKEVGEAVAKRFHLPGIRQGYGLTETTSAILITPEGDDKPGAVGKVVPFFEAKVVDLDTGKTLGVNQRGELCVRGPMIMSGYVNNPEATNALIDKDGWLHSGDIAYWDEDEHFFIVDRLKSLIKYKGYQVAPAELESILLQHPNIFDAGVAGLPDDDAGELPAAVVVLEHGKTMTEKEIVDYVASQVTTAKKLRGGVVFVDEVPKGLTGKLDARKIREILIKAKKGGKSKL
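Purified P. pyralis luciferase, 10 nM final, with Km-level 10 uM D-luciferin and 10 uM ATP in 50 mM Tris acetate pH 7.5, 10 mM Mg acetate, 0.01% Tween-20, 0.05% BSA; 6-point qHTS titration about 60 µM downward; luminescence read.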
NPC1 prom act – qHTS Assay for NPC1 Promoter Activators. Potency, µM (top dose mostly 9.22 µM), for inactives: top-dose activation, usual class: activators. actives 2.4% (n = 320,000). Huh7 NPC1 promoter luciferase reporter, 24 h; also: % of control where 0% means no effect; nearly all actives have a fitted effect of over 60% in size
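Quantitative HTS used a cell-based reporter: Huh7 cells stably bearing the NPC1 promoter upstream of luciferase were treated with compounds for 24 h, and promoter activation was read as luminescence.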
* hit, by the source's call; ? = inconclusive; . = no result shown. Compounds with a hit are over-represented: about 9.2% of the library has one in this group of screens. Calls follow the shape of the dose curve; as a rule, active = well fitted curve in the direction sought with a large enough effect; inconclusive = small, poorly fitted or top-dose-only effect, or another doubt; inactive = no such curve, though single readings can be large; an effect the other way counts as inactive or inconclusive. Potency is read from the fitted curve at half-maximal effect.

SMILES	ELG1 DNA repair	SMN2 splice up	Rab9 prom act	ELG1 genotoxic	FLuc counter	NPC1 prom act
CCOC(=O)c1c(C)oc2nc(C)nc(N3CCN(c4cc(Cl)ccc4C)CC3)c12	.	.	.	.	-1%	.
CCC(C)Nc1nc(-c2ccc3c(c2)NC(=O)CO3)cs1 (stereo not drawn)	?	2%	?	11%	17µM*	21%
Cc1cc(C)c(S(=O)(=O)N2CCCC(C(=O)NCc3ccccn3)C2)c(C)c1 (stereo not drawn)	8%	.	1%	-4%	0%	-2%
O=C(COC(=O)CNC(=O)c1ccc(Cl)cc1Cl)Nc1cccc(S(=O)(=O)N2CCCC2)c1	-10%	.	0%	0%	-2%	-4%
C=CCn1c(-c2ccccc2)c[nH]c1=S	?	-2%	28%	13µM*	27µM*	24%
O=C(NCCC1=CCCCC1)C1CCN(C(=O)N2CCOc3ccccc32)CC1	.	.	.	.	-5%	.
COc1cccc(C(=O)Cn2c(Br)nc3c2c(=O)n(C)c(=O)n3C)c1	?	-36%	-6%	-1%	7%	-3%
CC(C)C[C@@H](CC(=O)N[C@H](CC(=O)N[C@@H]1CCNC[C@H]1C(=O)N[C@H](CC(=O)N[C@@H](CCC(=O)O)CC(=O)O)Cc1ccccc1)C(C)C)NC(=O)[C@@H]1CNCC[C@H]1N	.	16%	.	.	.	.
CC(C)CC(=O)Nc1ccc2c(c1)oc1ccccc12	?	5.6µM*	1µM*	19%	2.1µM*	1µM*
COc1cc(C(=O)Nc2nnc(CC(C)C)s2)c([N+](=O)[O-])cc1OC	-12%	-1%	-2%	-7%	-6%	0%
CCc1ccc(NC(=O)COc2ccc3c(c2)OCO3)cc1	?	.	14%	?	27µM*	27%
COc1cc([N+](=O)[O-])cc(/C=N/NC(=O)Cn2nc(C)cc2C)c1O	-28%	.	-3%	-4%	3%	-2%
Cn1cccc1C(=O)NC1CCCCCC1	?	.	2.2µM*	?	17µM*	?
O=[N+]([O-])CC(=Nc1ccc(F)cc1)N/N=C\c1oc(O)c2ccccc12	30%	.	30%	7%	15µM*	?
CC(C)(C)c1ccc(OC(=O)N2CCOCC2)cc1	?	.	?	?	15µM*	4%
Cc1ccc(NS(=O)(=O)c2cc(NC(=O)c3ccc4c(c3)NC(=O)CS4)ccc2Cl)c(C)c1	23µM*	-81%	-5%	-17%	?	-4%
CCCn1c(=S)[nH]c2ccccc2c1=O	0%	2%	-10%	-2%	13µM*	-9%
N#CC(=C1CCCC1)c1nc(-c2ccccc2)cs1	?	16µM*	?	?	1.3µM*	3.2µM*
CC(c1nccs1)N(C)C(=O)CCc1nnc(-c2ccc(-c3ccccc3)cc2)o1 (stereo not drawn)	-4%	.	18%	-4%	12µM*	14%
O=C(O)c1cc(NN=C2CCN(Cc3ccccc3)CC2)ccc1Cl	?	.	2.8µM*	?	?	4µM*
Cc1cc(NCc2ccccn2)ccc1Br	?	2%	?	13%	15µM*	?
Cc1cc2oc(=O)cc(CN3CCN(S(=O)(=O)c4cccs4)CC3)c2cc1C	?	-50%	1%	-8%	3%	0%
O=C(Cn1cnc([N+](=O)[O-])n1)N/N=C/c1ccc(O)cc1O	?	.	4%	1%	-2%	-7%
O=C(COc1ccc(C(=S)N2CCCC2)cc1)Nc1ccc(F)cc1	-14%	.	2%	-4%	1%	-3%
O=C(Nc1ccccn1)c1cc(-c2cccc(Cl)c2)nc2ccccc12	18µM*	-7%	-4%	-15%	-17%	-2%
SMILES	ELG1 DNA repair	SMN2 splice up	Rab9 prom act	ELG1 genotoxic	FLuc counter	NPC1 prom act
Cc1cc(NC(=O)c2cccs2)ncc1NC(=O)C(C)C	?	.	2.2µM*	-3%	15µM*	1.8µM*
O=C(COC(=O)c1cccc(O)c1)c1ccccc1	?	.	20%	?	?	0%
Nc1nnc(SCC(=O)Nc2nnc(-c3ccccc3)o2)s1	-5%	.	-2%	0%	?	1%
N#Cc1c(NC(=O)c2ccc(-c3ccccc3[N+](=O)[O-])o2)sc2c1CCCC2	?	-30%	14%	1%	11µM*	-2%
CCC(C)Nc1nc(N)c([N+](=O)[O-])c(N2CCCCCC2)n1 (stereo not drawn)	-11%	.	-5%	-5%	4%	-4%
O=C(NCc1ccc(Cl)cc1)c1cnc(N2CCCCC2)c2ccccc12	.	.	.	.	-14%	.
Cc1ccccc1NC(=O)c1ccc2c(c1)C(=O)N(CC(C)C)C2=O	-11%	.	5%	1%	-8%	-4%
CCc1noc(C)c1C(=O)NCCc1ccc(F)cc1	8%	.	-2%	0%	2%	-1%
O=C1CCC/C(=N/NC(=O)c2sc3ccccc3c2Cl)C1	?	.	?	12%	15µM*	?
O=c1cc(-c2ccccc2)n2c(SCc3cccc([N+](=O)[O-])c3)nnc2[nH]1	.	.	.	.	-18%	.
CN(C)c1ccc(/C=C/C=C2/SC(=S)N(c3ccccc3)C2=O)cc1	?	-65%	?	14%	4.8µM*	?
Cc1ccc(CCNC(=O)c2ccc(Cn3c(=O)c4cccn4c4cccnc43)cc2)cc1	.	.	.	.	2%	.
CC(=O)Nc1nc(C)cs1	10%	-7%	0%	4%	-2%	-5%
